Assay [1] has as its target Casein kinase I isoform gamma-2 (Homo sapiens) (UniProt P78368). Conditions: at 1 µM.
Assay [2] concerns the target Casein kinase I isoform gamma-3 (Homo sapiens) (UniProt Q9Y6M4). Conditions: at 0.1 µM.
For assay [3] the target is unchanged. The note with it: at 1 µM.
Assay [4] has as its target Cyclin-dependent kinase 1 (Homo sapiens) (UniProt P06493). Conditions: at 0.1 µM.
Assay [5] shares this target. The note with it: at 1 µM.
Assay [6] deals with Cyclin-dependent kinase 2 (Homo sapiens) (UniProt P24941). Conditions: at 0.1 µM.
Assay [7] has the same target. Conditions: at 1 µM.
For assay [8] the target is unchanged. Conditions: at 0.1 µM. The source holds these as a separate data set.
Assay [9] shares this target. Conditions: at 1 µM. The source holds these as a separate data set.
The target in assay [10] is T1, CDK3/Cyclin E (Homo sapiens) (UniProt P24864+Q00526). The note with it: at 0.1 µM.
In assay [11] the target is T1, CDK3/Cyclin E (Homo sapiens). Conditions: at 1 µM.
Assay [12] addresses Cyclin-dependent kinase 4 (Homo sapiens) (UniProt P11802). Conditions: at 0.1 µM.
The target is the same in assay [13]. The note with it: at 1 µM.
For assay [14], the target named is Cyclin-dependent kinase 5 (Homo sapiens) (UniProt Q00535). Conditions: at 0.1 µM.
The target is the same in assay [15]. Conditions: at 1 µM.
Assay [16] addresses Cyclin-dependent kinase 6 (Homo sapiens) (UniProt Q00534). The note with it: at 0.1 µM.
Assay [17] has the same target. The note with it: at 1 µM.
For assay [18], the target named is Dual specificity protein kinase CLK2 (Homo sapiens) (UniProt P49760). Conditions: at 0.1 µM.
Assay [19] shares this target. The note with it: at 1 µM.
Assay [20] addresses Dual specificity protein kinase CLK3 (Homo sapiens) (UniProt P49761). The note with it: at 0.1 µM.

Casein kinase I isoform gamma-2 (Homo sapiens), sequence (P78368 whole entry, looked up, canonical isoform): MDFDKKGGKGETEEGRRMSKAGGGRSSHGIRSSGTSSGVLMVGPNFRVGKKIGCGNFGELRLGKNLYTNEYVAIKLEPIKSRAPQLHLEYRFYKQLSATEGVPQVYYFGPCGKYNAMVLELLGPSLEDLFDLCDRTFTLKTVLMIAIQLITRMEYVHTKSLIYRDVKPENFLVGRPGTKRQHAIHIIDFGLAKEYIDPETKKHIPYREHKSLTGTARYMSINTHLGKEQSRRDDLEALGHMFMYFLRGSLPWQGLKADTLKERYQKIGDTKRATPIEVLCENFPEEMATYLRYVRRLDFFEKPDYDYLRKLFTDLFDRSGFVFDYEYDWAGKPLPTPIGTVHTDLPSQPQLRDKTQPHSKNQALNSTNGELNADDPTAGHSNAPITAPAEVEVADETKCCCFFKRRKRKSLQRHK
Cyclin-dependent kinase 1 (Homo sapiens), sequence (P06493 whole entry, looked up): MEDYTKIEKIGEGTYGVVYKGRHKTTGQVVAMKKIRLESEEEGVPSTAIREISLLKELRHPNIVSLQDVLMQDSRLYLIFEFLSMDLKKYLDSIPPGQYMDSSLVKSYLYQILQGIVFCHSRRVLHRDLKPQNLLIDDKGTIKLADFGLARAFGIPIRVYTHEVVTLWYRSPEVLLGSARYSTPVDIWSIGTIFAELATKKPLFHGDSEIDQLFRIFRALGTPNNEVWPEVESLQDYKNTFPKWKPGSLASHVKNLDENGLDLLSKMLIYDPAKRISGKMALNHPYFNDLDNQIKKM
Cyclin-dependent kinase 4 (Homo sapiens), sequence (P11802 whole entry): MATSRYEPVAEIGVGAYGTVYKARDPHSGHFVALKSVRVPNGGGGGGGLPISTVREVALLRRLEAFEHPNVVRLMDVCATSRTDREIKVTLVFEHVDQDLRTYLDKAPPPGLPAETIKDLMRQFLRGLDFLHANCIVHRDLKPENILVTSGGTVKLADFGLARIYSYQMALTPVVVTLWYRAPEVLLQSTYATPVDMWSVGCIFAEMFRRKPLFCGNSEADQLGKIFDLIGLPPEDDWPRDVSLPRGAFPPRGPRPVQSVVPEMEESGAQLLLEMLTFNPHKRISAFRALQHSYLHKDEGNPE
Dual specificity protein kinase CLK3 (Homo sapiens), sequence (P49761 whole entry, looked up): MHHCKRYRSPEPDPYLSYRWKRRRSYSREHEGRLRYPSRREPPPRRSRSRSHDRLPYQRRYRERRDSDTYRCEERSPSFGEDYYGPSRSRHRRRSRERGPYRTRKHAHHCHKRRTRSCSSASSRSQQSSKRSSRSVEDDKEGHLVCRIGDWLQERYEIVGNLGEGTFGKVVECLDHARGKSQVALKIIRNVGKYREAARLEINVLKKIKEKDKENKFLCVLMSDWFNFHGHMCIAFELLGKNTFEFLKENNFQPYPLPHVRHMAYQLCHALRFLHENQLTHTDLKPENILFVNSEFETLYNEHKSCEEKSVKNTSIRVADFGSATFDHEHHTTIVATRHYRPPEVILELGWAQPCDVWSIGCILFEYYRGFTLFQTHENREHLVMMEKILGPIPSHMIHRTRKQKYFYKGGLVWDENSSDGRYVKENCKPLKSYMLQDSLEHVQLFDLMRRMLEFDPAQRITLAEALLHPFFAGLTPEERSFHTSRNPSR
Casein kinase I isoform gamma-3 (Homo sapiens), sequence (Q9Y6M4 whole entry, looked up, canonical isoform): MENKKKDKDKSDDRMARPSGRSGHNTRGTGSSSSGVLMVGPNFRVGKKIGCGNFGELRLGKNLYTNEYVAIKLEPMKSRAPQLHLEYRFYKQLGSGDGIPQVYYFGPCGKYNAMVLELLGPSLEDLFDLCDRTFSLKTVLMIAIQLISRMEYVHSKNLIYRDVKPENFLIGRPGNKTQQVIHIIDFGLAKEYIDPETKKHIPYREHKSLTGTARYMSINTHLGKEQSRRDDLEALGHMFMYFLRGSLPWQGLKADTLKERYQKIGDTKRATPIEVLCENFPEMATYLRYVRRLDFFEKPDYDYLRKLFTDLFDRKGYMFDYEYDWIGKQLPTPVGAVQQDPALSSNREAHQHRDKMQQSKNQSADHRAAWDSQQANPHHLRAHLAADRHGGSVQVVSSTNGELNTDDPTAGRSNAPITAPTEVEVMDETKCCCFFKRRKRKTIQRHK
Cyclin-dependent kinase 5 (Homo sapiens), sequence (Q00535 whole entry, looked up): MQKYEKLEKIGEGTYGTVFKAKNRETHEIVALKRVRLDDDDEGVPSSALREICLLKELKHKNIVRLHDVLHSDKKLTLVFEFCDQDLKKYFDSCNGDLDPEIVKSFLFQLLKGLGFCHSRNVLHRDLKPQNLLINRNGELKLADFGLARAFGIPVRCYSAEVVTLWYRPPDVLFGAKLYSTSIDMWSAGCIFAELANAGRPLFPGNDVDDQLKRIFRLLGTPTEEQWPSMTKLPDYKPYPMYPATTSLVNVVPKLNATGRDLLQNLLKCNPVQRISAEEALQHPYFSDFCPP
Cyclin-dependent kinase 6 (Homo sapiens), sequence (Q00534 whole entry): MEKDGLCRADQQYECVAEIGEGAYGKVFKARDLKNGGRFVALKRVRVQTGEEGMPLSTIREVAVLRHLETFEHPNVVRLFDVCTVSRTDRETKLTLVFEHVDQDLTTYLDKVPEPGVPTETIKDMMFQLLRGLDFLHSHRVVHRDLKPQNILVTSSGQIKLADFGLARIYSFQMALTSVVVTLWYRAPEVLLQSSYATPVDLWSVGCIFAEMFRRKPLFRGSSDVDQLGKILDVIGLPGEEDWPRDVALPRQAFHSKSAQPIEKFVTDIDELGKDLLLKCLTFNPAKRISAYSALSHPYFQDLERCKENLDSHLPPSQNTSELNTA
Dual specificity protein kinase CLK2 (Homo sapiens), sequence (P49760 whole entry, looked up): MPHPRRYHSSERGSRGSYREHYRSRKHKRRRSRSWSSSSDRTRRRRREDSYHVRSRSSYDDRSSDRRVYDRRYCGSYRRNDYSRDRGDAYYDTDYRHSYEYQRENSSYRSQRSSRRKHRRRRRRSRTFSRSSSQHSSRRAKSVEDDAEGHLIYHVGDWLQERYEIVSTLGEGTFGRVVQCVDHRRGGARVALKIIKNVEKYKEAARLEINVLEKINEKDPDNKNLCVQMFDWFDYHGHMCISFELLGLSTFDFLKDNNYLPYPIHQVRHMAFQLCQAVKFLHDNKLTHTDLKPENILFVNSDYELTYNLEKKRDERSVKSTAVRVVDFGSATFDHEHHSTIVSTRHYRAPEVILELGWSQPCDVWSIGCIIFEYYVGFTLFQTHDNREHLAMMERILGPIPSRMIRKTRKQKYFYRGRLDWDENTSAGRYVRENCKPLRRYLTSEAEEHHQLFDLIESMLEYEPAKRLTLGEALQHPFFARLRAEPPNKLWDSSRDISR
T1 sequence (P24864 whole entry, looked up): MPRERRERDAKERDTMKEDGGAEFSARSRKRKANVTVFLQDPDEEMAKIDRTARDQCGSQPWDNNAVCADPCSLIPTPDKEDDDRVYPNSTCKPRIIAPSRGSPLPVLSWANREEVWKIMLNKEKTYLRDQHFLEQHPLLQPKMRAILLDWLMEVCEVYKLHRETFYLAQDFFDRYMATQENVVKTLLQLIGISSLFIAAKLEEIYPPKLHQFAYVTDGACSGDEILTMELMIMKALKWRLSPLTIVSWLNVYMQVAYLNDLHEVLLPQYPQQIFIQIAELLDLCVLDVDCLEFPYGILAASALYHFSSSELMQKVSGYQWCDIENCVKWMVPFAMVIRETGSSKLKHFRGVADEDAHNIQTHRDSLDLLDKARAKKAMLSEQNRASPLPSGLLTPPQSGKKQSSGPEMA
T1 sequence (Q00526 whole entry, looked up): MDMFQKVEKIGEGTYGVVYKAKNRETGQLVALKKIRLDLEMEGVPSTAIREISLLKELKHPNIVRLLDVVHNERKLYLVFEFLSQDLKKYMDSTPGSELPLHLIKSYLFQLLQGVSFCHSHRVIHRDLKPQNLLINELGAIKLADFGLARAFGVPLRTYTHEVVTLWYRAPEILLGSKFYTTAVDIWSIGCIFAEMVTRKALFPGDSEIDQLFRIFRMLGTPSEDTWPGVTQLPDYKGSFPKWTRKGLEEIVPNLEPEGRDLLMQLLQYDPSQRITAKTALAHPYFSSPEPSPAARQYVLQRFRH

In the case of `CS(=O)(=O)CCNCc1nc(-c2ccc3ncnc(Nc4ccc(OCc5cccc(C(F)(F)F)c5)cc4)c3c2)cs1`, the inhibition is 1.13% in assay [1]; 0.51% in assay [2]; -0.03% in assay [3]; 2.33% in assay [4]; 2.13% in [5]; 1.96% in assay [6]. Moreover, the inhibition in [7] was -0.45%; in assay [8], 1.42%; in assay [9] it was 0.41%; in assay [10], -1.59%; in [11], -0.52%; in [12], 4.15%. Moreover, the inhibition in assay [13] is 3.83%; in [14], 0.46%; in assay [15] it was -0.01%; in [16], -2.37%; in assay [17] it was 3.31%; in assay [18], -2.75%. Further, the inhibition in [19] is 1.02%; in assay [20] it was 0.04%.
As to `N#Cc1c(NC(=O)c2ccccc2F)sc2c1CCCC2`, the inhibition in assay [1] was -1.07%; in assay [2], -2.12%; in assay [3], -0.42%; in [4], 1.03%; in [5], 1.65%; in [6], -0.45%. Also, the inhibition in assay [7] is 0.88%; in assay [8], -2.16%; in assay [9], -0.2%; in assay [10], -1.77%; in assay [11], -1.38%; in assay [12], -0.94%. Further, the inhibition in assay [13] was 1.2%; in [14], 0.27%; in assay [15] it was 1.58%; in [16], -4.39%; in assay [17] it was -2.09%; in [18] it was -1.95%. In addition, the values for the inhibition in [19] and in [20] were -0.15% and -0.38%, respectively.
Take `Cc1ccc(Nc2ccnc(Nc3cccc(C(N)=O)c3)n2)cc1O`: the inhibition in assay [1] was 0.87%; in [2], -2.96%; in assay [3], 0.07%; in assay [4], -3.61%; in assay [5], 1.29%; in assay [6], -0.93%. Further, the inhibition in assay [7] was 16.1%; in assay [8], -0.2%; in [9], 7.62%; in [10] it was 1.92%; in [11], 4.71%; in assay [12] it was -2.5%. Also, the inhibition in assay [13] is 1.32%; in assay [14] it was -3.13%; in [15] it was 1.46%; in assay [16], -1.97%; in [17] it was -0.13%; in assay [18], 1.32%. Also, the inhibition in assay [19] was 6.94%; in assay [20] it was -0.76%.
With `CCn1c(-c2nonc2N)nc2ccc(F)cc21`, the inhibition in [1] was found to be 5.68%; in [2], 5.66%; in [3] it was 3.59%; in [4] it was 0.74%; in [5], 1.27%; in assay [6], 1.3%. In addition, the inhibition in [7] is 7.59%; in assay [8] it was 3.91%; in assay [9] it was 5.8%; in assay [10], 3.47%; in assay [11], -3.51%; in assay [12] it was 1.9%. Further, the inhibition is 2.11% in assay [13]; 0.58% in assay [14]; 0.39% in assay [15]; 1.33% in assay [16]; 2.18% in assay [17]; 2.5% in assay [18]. The inhibition amounted to 0.59% in [19] and 2.12% in assay [20].
In the case of `COc1ccc(-c2nn3ncccc3c2-c2ccnc(Nc3cccc(C(F)(F)F)c3)n2)cc1`, the inhibition came out at 2.2% in [1]; 2.44% in assay [2]; 1.71% in assay [3]; 0.53% in assay [4]; 1.61% in [5]; 0.03% in assay [6]. In addition, the inhibition in [7] was 1.83%; in assay [8], 2.35%; in assay [9], 4.1%; in assay [10], 0.68%; in assay [11], -2.93%; in assay [12] it was 1.42%. Moreover, the inhibition was 3.64% in assay [13]; 0.07% in [14]; 1.77% in assay [15]; -1.93% in assay [16]; -0.66% in [17]; 0.06% in assay [18]. The figures for the inhibition in assay [19] and in [20] were -1.44% and -0.4%, respectively.
Turning to `COc1cc2ncn(-c3cc(OCc4ccccc4S(C)(=O)=O)c(C#N)s3)c2cc1OC`, the inhibition in [1] is 3.78%; in assay [2] it was 2.68%; in assay [3], 2.61%; in assay [4] it was 1.59%; in assay [5], 6.07%; in assay [6], 2.46%. For the same molecule, the inhibition was determined as 5.28% in assay [7]; 4.39% in assay [8]; 5.94% in assay [9]; 0.41% in assay [10]; 2.11% in assay [11]; 3.64% in [12]. Also, the inhibition in assay [13] was 3.7%; in assay [14] it was 1.86%; in [15], 3.42%; in [16], 6.66%; in [17] it was 3.82%; in assay [18], 0.22%. Besides, the inhibition in [19] amounted to 10.8%; in [20], 2.39%.
As to `NS(=O)(=O)c1ccc(Nc2cc(-c3cccc(O)c3)n[nH]2)cc1`, the inhibition in assay [1] worked out at 5.96%; in [2] it was 7.49%; in [3] it was 2.14%; in assay [4], 2.03%; in assay [5] it was 12.9%; in assay [6], 16.7%. For the same molecule, the inhibition is 78.1% in [7]; 16.5% in [8]; 56% in assay [9]; 5.95% in [10]; 28.8% in assay [11]; 3.25% in assay [12]. Also, the inhibition worked out at 9.51% in assay [13]; 5.69% in assay [14]; 31.5% in [15]; 2.31% in assay [16]; 21.3% in assay [17]; 3.77% in assay [18]. Also, the values for the inhibition in [19] and in assay [20] were 2.54% and 1.95%, respectively.

Source of the values: ChEMBL document CHEMBL1961873, “Compounds: GSK PKIS; Assays: Nanosyn kinase panel” (2012).
